# GALK inhibitor – inhibitors of human galactokinase. Purified GALK, Kinase-Glo residual ATP luminescence. Potency, µM (highest dose often 57.5 µM), without a hit: top-dose activity change, negative = inhibition, usual class: inhibitors. hit rate 0.007% among 270,000. P51570; note: potency is the fitted concentration of half-maximal effect
#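 Human GALK (5 nM) with 35 uM ATP and 100 uM galactose in 20 mM HEPES pH 8.0, 5 mM MgCl2, 60 mM NaCl, 1 mM DTT, 0.01% BSA. After 1 h at room temperature, leftover ATP was read by Kinase-Glo Plus luminescence.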
# TrxR1 substrate – rat thioredoxin reductase 1 substrate activity | purified TrxR1 substrate turnover, NADPH consumption readout | Potency, µM (titrated, usually from 114 µM), for inactives: at the top dose activity change, negative = substrate turnover | hit rate 0.01% among 390,000 | O89049; note: potency is the fitted concentration of half-maximal effect; nearly all actives have a fitted effect of over 50% in size
# Target sequence (O89049 whole entry, looked up): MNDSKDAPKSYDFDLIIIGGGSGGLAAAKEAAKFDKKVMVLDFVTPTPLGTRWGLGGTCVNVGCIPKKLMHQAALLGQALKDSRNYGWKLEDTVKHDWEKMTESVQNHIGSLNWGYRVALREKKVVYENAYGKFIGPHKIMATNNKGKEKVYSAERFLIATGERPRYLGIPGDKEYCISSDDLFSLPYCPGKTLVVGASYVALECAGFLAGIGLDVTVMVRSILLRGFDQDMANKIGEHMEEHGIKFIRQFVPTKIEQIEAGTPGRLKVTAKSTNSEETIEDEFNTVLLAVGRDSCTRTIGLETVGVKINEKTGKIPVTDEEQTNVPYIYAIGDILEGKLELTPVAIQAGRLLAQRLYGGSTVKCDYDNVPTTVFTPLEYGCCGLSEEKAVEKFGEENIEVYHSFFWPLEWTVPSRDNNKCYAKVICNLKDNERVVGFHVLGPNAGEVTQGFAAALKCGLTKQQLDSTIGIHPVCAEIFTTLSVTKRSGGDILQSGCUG
#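 Rat TrxR1, dispensed at 90 nM, was prereduced with 400 uM NADPH (final) for 5 min at ~22 deg C, then incubated with compound 15 min before 400 uM selenite. A first-read NADPH fluorescence drop versus no-compound background flagged substrates.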
# TrxR1 inh – blocks rat thioredoxin reductase 1 | recombinant rTrxR1, NADPH fluorescence consumption, selenite substrate | Potency, µM (titrated, usually from 114 µM), for the others: at the top dose activity change, negative = inhibition, hits mostly inhibitors | hit rate 1% among 390,000 | AID 588453; note: potency is the fitted concentration of half-maximal effect; nearly all actives have a fitted effect of over 65% in size
#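 Rat TrxR1 (90 nM in the dispensed reagent) was pre-reduced with 400 uM NADPH for 5 min at room temperature, then incubated with compound for 15 min. After 400 uM selenite was added, NADPH fluorescence (Ex 340/Em 450 nm) was followed for 8 min.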
# PI4K2A inh – PI4K2A (human) kinase inhibition. Q9BTU6. purified PI4K2A, ADP-Glo luminescence, 1 h; hits give low values. activity change, negative = inhibition, % at 76.9 µM. hit rate 0.13% among 420,000; in the data active = activity change below about -50%; inconclusive = mostly about -30% to -49%;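 note: -100% = wells without enzyme as full effect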
#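 ADP-Glo luminescence measured ADP generated by PI4K2A enzyme (4 ug/mL before mixing) with 1.2 mM PI substrate (pre-mix) and 300 microM ATP (pre-mix). Tris pH7.5 buffer with MgCl2, Triton X-100; 1 h reaction at ambient temperature.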
# * marks the source's active call; other numbers are inactive results; i = inactive; u = inconclusive; x = no result given; [ ] = dose if it differs, or a comment. This is a sample that favours compounds with a hit; in the whole collection about 1.1% have one here. Unless noted, calls come from the whole dose curve; as a rule, active = well fitted curve in the direction sought with a large enough effect; inconclusive = small, poorly fitted or top-dose-only effect, or another doubt; inactive = no such curve, though single readings can be large; an effect the other way counts as inactive or inconclusive. Unless noted, % is set by controls: 0 for no effect and ±100 for the full control effect.
SMILES,GALK inhibitor,TrxR1 substrate,TrxR1 inh,PI4K2A inh
Nc1ncnc2c1ncn2C1CCC(CO)C(O)C1 (stereo not given),1.3%,5.8%,24.4%,-53.9*
COC[C@@H](c1ccc(C(F)(F)F)cc1)N1CCN(C2(C)CCN(C(=O)c3c(C)ncnc3C)CC2)C[C@H]1C,x,x,x,2.6
O=C(Oc1ccccc1[N+](=O)[O-])c1cccnc1,-3.1%,-4.1%,14.1µM*,1.1
CCOc1ccccc1NC(=O)Cn1c(=O)n(Cc2ccc(OC)cc2)c(=O)c2oc3ccccc3c21,x,-2.9%,20.5%,0.5
Cc1c(C#N)c(=O)c(-[n+]2ccccc2)c([S-])n1-c1ccc(Cl)cc1,-1.6%,3.3%,50.1µM*,-8.7
CCCCN(C(=O)NC(=O)C1=C(N2CCOCC2)/C(=C/c2ccccc2)CC1)S(C)(=O)=O,1.0%,112.1%,14.1µM*,3.3
COc1cccc(CNC(=O)CCS(=O)(=O)c2cccc3nonc23)c1,1.7%,-0.5%,15.8µM*,3.6
CC1C/C(=C/c2ccncc2)C(=O)/C(=C/c2ccncc2)C1 (stereo not given),-14.0%,2.8%,14.1µM*,-19.5
CCOc1ccccc1NC(=O)c1nc(S(=O)(=O)Cc2ccccc2F)ncc1Cl,x,9.5%,u,x
Cc1oc(-c2ccccc2F)nc1CS(=O)CC(=O)NC1CCCC1 (stereo not given),-0.6%,9.1%,28.2µM*,-7.5
Cn1c(=O)[nH]c(=O)c2c1nc(N/N=C/C(Br)=C/c1ccccc1)n2CCO,x,-5.4%,3.55µM*,3.0
CCOC(=O)c1c(C)[nH]c(C)c1C(=O)COC(=O)/C=C/c1ccc(OC)cc1,x,-9.6%,-0.3%,-1.9
COc1ccc(C(=O)CSc2nnc(-c3cccnc3)n2Cc2ccco2)cc1,0.3%,-8.8%,50.1µM*,-0.9
Nc1ncnc2c1ncn2[C@H]1C[C@H](O)[C@@H](CO)O1,x,20.7%,37.3%,u
Cc1ccc(S(=O)(=O)Cc2cc(F)c([N+](=O)[O-])cc2[N+](=O)[O-])cc1,-2.4%,-1.3%,17.8µM*,14.8
CCOC(=O)C1CCN(Cc2c(O)ccc3ccccc23)CC1,0.5%,16.0%,u,-5.7
COc1ccccc1NC(=O)c1sc2nc(-c3ccco3)ccc2c1N,-2.2%,10.7%[57.1 µM],-7.1%[57.1 µM],-4.1
O=C(CSc1nnc(-c2cccc(Cl)c2)n1Cc1ccco1)c1ccc(F)cc1,x,x,x,-6.0
Cc1oc(-c2ccc(Cl)cc2)nc1CS(=O)CC(=O)NC1CCCCCC1 (stereo not given),0.0%,-3.4%,u,2.9
Clc1ccc(C2Nc3cccc4cccc(c34)N2)cc1,-3.2%,4.5%,35.5µM*,2.9
C=C1CCN(C(Cc2ccccc2)C(=O)NCc2ccccc2)S(=O)(=O)c2ccccc21 (stereo not given),x,-2.4%,21.9%,x
Cc1cc(Sc2nnc(/N=C/N(C)C)s2)c2ccccc2n1,-1.1%,-3.4%,2.51µM*,3.2
Cc1cc(C(=O)CCl)c(C)n1CCc1ccc(Cl)cc1,-4.8%,-2.9%,7.94µM*,26.0
Cc1ccc(-n2ncc(C(=O)N3CCN(C(=O)c4ccco4)CC3)c2C2CCN(C(=O)OC(C)(C)C)CC2)cc1,x,-3.3%,10.2%,-1.5
O=C(O)c1cccc(Cn2c(Cl)c(/C=N/NC(=O)c3ccccc3Cl)sc2=O)c1,1.7%,-8.0%,-17.7%,-1.7
SMILES,GALK inhibitor,TrxR1 substrate,TrxR1 inh,PI4K2A inh
CCN(C(=O)COC(=O)/C=C/c1ccco1)C1CCCCC1,x,-5.7%,35.5µM*,-12.0
O=C(CCC(=O)c1cccs1)OCC(=O)c1ccc(F)cc1,x,-3.7%,10.3%,-2.3
COC(=O)C1=C(C)NC(=O)/C1=C\c1cc(C)n(-c2ccc(F)cc2)c1C,1.1%,4.2%,-3.1%[57.1 µM],1.6
COc1ccc(C2=CC(=O)N(Nc3ccccc3)C2=O)cc1,-0.1%,-4.0%[57.1 µM],u,9.5
CC1=CC(C)(C)Nc2ccc(OC(=O)CN3C(=O)c4cccc5cccc(c45)C3=O)cc21,1.1%,8.5%,8.91µM*,0.6
O=c1[nH]sc2cc(Cl)ccc12,x,x,x,0.4
CC(C)N1CCc2c(sc(NC(=O)CCc3ccccc3)c2C(N)=O)C1,3.3%,11.5%,20.8%,-7.6
Cc1ccc(C2=NOC(=O)/C2=C\c2ccccc2)cc1,x,3.5%,3.98µM*,2.2
CCCCCCC(=O)N(O)C1CC(=O)N(c2ccc(C)cc2)C1=O (stereo not given),-1.6%,13.2%,15.8µM*,4.2
COc1ccc(-c2noc(N3CCC(C(=O)N(C)c4cc(Cl)ccc4OC)CC3)n2)cc1,x,-8.8%,-8.8%,-2.4
O=C(c1ccc(S(=O)(=O)Cc2cc(F)ccc2F)c([N+](=O)[O-])c1)N1CCCCC1,-0.9%,0.1%,4.47µM*,15.5
O=C(CSc1nnc(-c2ccc(Cl)cc2)n1Cc1ccco1)c1cccs1,-1.8%,-6.0%,35.5µM*,-10.3
Cc1cccc(NC(=S)NC(=O)C2CC2)c1,-0.3%,x,x,x
CC1=NOC(=O)/C1=C/c1ccc(O)cc1,-2.7%,0.6%[57.1 µM],u,-2.4
COc1ccccc1C(=O)Nc1nc2nc(C)c(Cc3ccccc3)c(=O)n2[nH]1,x,-6.2%,0.4%,2.6
COc1cc(CN(C(=O)COc2ccc(Cl)c(C)c2)c2ccccn2)cc(OC)c1OC,x,-15.2%,-0.9%,0.4
O=C1CCCc2cc(S(=O)(=O)NCC3CCC(C(=O)Nc4ccc(Cl)cc4)CC3)ccc2N1 (stereo not given),x,-6.3%[57.1 µM],14.1%[57.1 µM],-1.9
O=C1ON=C(c2ccccc2)/C1=C/c1ccccc1,-0.5%,10.8%,4.47µM*,0.0
Cc1cc2nn(-c3ccc(F)cc3)nc2cc1NC(=O)c1ccc(OC(C)C)cc1,x,93.2%,89.1µM*,5.2
COC(=O)C1=C(O)/C(=C\c2ccc(CNS(=O)(=O)c3ccc(Cl)cc3)o2)N=C1C,0.3%,-14.8%,28.2µM*,-8.6
O=C(OCc1cn([C@@H]2CN(C(=O)C3CCCCC3)[C@@H](c3ccc(Cl)cc3)C[C@H]2O)nn1)c1ccccc1,x,x,x,-1.2
COC(=O)[C@H]1[C@H]2C[C@@H]3c4[nH]c5cc(OC)ccc5c4CCN3C[C@H]2C[C@@H](OC(=O)/C=C/c2ccc(O)c(OC)c2)[C@@H]1OC,x,x,x,0.6
Cc1cccc(CN2CCN(C(=O)CCl)CC2)c1,0.8%,7.4%,11.2µM*,8.1
CCOc1cc(CNc2ccc3c(c2)CCC3)ccc1O,-2.3%,-18.1%,u,-0.4
Cc1ccc(C(=O)c2cc(O)c(O)c([N+](=O)[O-])c2)cc1,x,x,x,0.1
Cc1nc2ccc([N+](=O)[O-])cc2nc1C,2.0%,-2.5%,8.0%,2.8
O=C(Cn1cnc2ccccc2c1=O)N1CCN(Cc2ccc(F)cc2)CC1,x,x,x,-0.8
CCOc1ccccc1C(=O)N1CCCCC1CCN1CCOCC1 (stereo not given),x,1.8%,16.0%,1.2
